Shiga inhibitor: A qHTS for Small Molecule Inhibitors of Shiga Toxin. inhibition, % at 38.7 µM. hit rate 9.2% among 290,000. Vero cells, Shiga toxin protein synthesis inhibition reporter. AID 2315, 2010; in the data active = inhibition mostly above about 28%, no sharp cut-off; inactive = mostly below about 43%; note: 0% is about no effect
Cycloheximide cs: Cycloheximide Counterscreen for Small Molecule Inhibitors of Shiga Toxin. max response, %. hit rate 12% among 300,000. cell reporter, cycloheximide protein synthesis inhibition counterscreen; in the data active = max response mostly above about 13%, no sharp cut-off; inactive = mostly below about 14%; note: read at 38.3 µM for the half of the compounds with a filed dose; 0% is about no effect
NS1 function inh: qHTS Assay for Inhibitors of Influenza NS1 Protein Function. hit rate 0.4% among 270,000. Potency, µM (doses to about 46.1 µM), inactives show at the top dose activity, positive = more growth; calls by dose curve; note: potency is the fitted concentration of half-maximal effect; actives are rising curves; nearly all actives have a fitted effect of over 50% in size
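In this qHTS, NS1 from influenza A is expressed in budding yeast, where it slows growth. Cells are switched from glucose to 2% galactose medium (pH 6.0, -URA), treated with compound, and growth recovery is read at OD600.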
AmpC detergent: qHTS Inhibitors of AmpC Beta-Lactamase (assay with detergent) | hit rate 0.041% among 370,000 | Potency, µM (highest dose often 114 µM), for inactives: top-dose activity change, negative = inhibition, hits mostly inhibitors | AmpC hydrolysis of nitrocefin, absorbance 480 nm, 0.01% Triton | P00811 | AID 485294, 2010;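 note: potency is the fitted concentration of half-maximal effect; 0% = no-compound wells and -100% = no-enzyme wells; nearly all actives have a fitted effect of over 25% in size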
Target sequence (P00811 whole entry, looked up): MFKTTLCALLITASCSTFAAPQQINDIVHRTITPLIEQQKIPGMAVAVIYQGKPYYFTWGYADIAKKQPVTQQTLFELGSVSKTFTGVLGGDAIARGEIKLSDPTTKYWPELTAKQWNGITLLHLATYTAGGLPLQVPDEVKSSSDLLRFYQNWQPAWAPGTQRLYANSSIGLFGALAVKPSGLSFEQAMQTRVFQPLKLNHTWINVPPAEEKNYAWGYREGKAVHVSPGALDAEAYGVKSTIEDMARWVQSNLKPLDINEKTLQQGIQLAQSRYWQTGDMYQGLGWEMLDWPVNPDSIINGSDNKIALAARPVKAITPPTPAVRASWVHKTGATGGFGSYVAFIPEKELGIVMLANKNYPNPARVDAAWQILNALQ
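20 mM phosphate pH 7.0 + 0.01% (detergent screen) or 0.0001% Triton X-100; 5.3 nM AmpC reagent; cpd preinc 15 min RT; nitrocefin (800 uM stock) to start; A480 q20 s × 4 min; Activity was normalised to no-enzyme and no-compound control wells.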
AmpC no deterg: qHTS Inhibitors of AmpC Beta-Lactamase (assay without detergent); AmpC nitrocefin hydrolysis, absorbance 480 nm, 0.0001% Triton; Potency, µM (highest dose often 57.1 µM), inactives show top-dose activity change, negative = inhibition, actives largely listed as inhibitors; hit rate 0.52% among 330,000; AID 485341, 2010;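 note: potency is the fitted concentration of half-maximal effect; plate controls were no compound for no effect and no enzyme for full effect; nearly all actives have a fitted effect of over 20% in size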
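20 mM phosphate pH 7.0 + 0.01% (detergent screen) or 0.0001% Triton X-100; 5.3 nM AmpC reagent; cpd preinc 15 min RT; nitrocefin (800 uM stock) to start; A480 q20 s × 4 min; Activity was normalised to no-enzyme and no-compound control wells.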
The depositor's hits bear a star; ? = inconclusive; · = no result shown; [ ] = remark or other dose. The sample as a whole holds a higher share of hits than the screen did. Unless noted, calls come from the whole dose curve; as a rule, active = well fitted curve in the direction sought with a large enough effect; inconclusive = small, poorly fitted or top-dose-only effect, or another doubt; inactive = no such curve, though single readings can be large; an effect the other way counts as inactive or inconclusive.

SMILES | Shiga inhibitor | Cycloheximide cs | NS1 function inh | AmpC detergent | AmpC no deterg
Cc1ccc2cc(C)c3nnc(SCC(=O)c4cccs4)n3c2c1C | 26 | 38* | -19% | ? | 71%
Cc1nc2cc(NC(=O)NC(C)(C)C)ccc2n1C | 34 | 18* | -3% | 1% | -20%
CCO/C=C1\C(=O)N(c2ccccc2)C(=O)c2ccccc21 | 69* | 40* | 1% | 2% | -21%
CCc1nc(Nc2cccc(OC)c2)c2oc3ccccc3c2n1 | 27 | 22* | -3% | 2% | -16%
COc1ccc(C(=O)c2coc3ccc(O)c(CN4CCCC4)c23)cc1 | -5 | -2 | -1% | ? | -17%
COc1ccc(NC(=O)c2ccc(-c3ccccc3Cl)o2)cc1 | 34 | 43* | 8% | -15% | -8%
CCSc1nnc(-c2cccs2)o1 | 28 | 28* | -5% | ? | -14%
Cc1ccc(-n2nc(C(=O)N3CCC(C)CC3)c(=O)n(C)c2=O)cc1 | · | · | · | 19% | ·
S=C(N/N=C/c1ccc(Cl)c(Cl)c1)Nc1ccccc1Cl | 30 | 23* | · | -12% | -32%
O=C(COc1cccnc1[N+](=O)[O-])c1c[nH]c2ccccc12 | 26 | 20* | 3% | 0% | -42%
O=C(CSCc1ccc(F)cc1)NCc1ccco1 | 42 | 21* | 1% | 1% | -2%
CC(C)Nc1nc(NC(N)=S)nc(NC(C)C)n1 | -12 | -1 | 10% | -8% | -34%
COc1ccccc1CNC(=O)C1CCN(S(=O)(=O)c2ccc3[nH]c(=O)ccc3c2)CC1 | · | · | · | 1% | ·
Clc1ccc(-c2nc(-c3cc4cc(Cl)ccc4o3)cs2)cc1 | 3 | -2 | 9% | -13% | -19%
CC(=O)Nc1ccc(NC(=O)CN(c2cccc(C(C)=O)c2)S(C)(=O)=O)cc1 | -10 | -3 | 4% | 4% | 39%
CC(=O)c1ccc(NC(=O)CCc2ccc(C)o2)cc1 | 16 | 13* | 7% | 4% | -25%
Cc1c(C(=O)OC2CCC(C)CC2)[nH]c2c1C(=O)CC(c1ccc(F)cc1)C2 (stereo not drawn) | · | · | · | 1% | ·
COCCCNC(=O)C1CCN(c2cc(C)nc3c(-c4ccc(OC)c(OC)c4)c(C)nn23)CC1 | · | · | · | 8% | ·
Cc1nc(COC(=O)c2c(C)nn(-c3ccccc3)c2C)cs1 | 100* | 35* | -18% | ? | 43%
Cc1ccc(NC(=O)CCC(=O)N2CCC(C)CC2)c([N+](=O)[O-])c1 | -2 | 3 | -15% | -8% | 1%
COc1ccc([C@@H](Nc2ccccn2)c2cc(C(C)(C)C)cc(C(C)(C)C)c2O)cc1 | · | · | -1% | · | ·
CCOc1ccc2cc(C3CC(c4ccco4)=NN3S(=O)(=O)c3ccccc3)c(Cl)nc2c1 (stereo not drawn) | 68* | 19* | ? | 2% | ?
C=CCn1cccc(C(=O)Nc2ccc(OC)cc2)c1=O | 62* | 48* | -3% | -1% | -26%
Cc1ccc(/C=N/N2CCN(C3c4ccccc4-c4ccccc43)CC2)o1 | 25 | 9 | ? | -5% | 40%
CCOC(=O)c1c(Cc2ccccc2)c[nH]c1C | 61* | 31* | · | 5% | -12%
SMILES | Shiga inhibitor | Cycloheximide cs | NS1 function inh | AmpC detergent | AmpC no deterg
O=C(O)c1ccc(C(=O)O)c(C(=O)Nc2ccc3c(c2)Cc2ccccc2-3)c1 | · | · | -1% | · | ·
CC(=NCC(=O)O)c1ccccc1 | · | · | 1% | · | ·
Oc1ccccc1CNc1ccc2c(c1)OCCO2 | 67* | 41* | 7% | -2% | -15%
CCOc1ccccc1NC(=O)CN(c1ccc(OC)cc1)S(=O)(=O)c1c(C)[nH]c(=O)[nH]c1=O | 5 | -2 | 6% | -2% | -7%
NN(Cc1ccccc1)C(=S)Nc1ccc(Cl)c(Cl)c1 | 41 | 1 | -2% | 2% | -37%
O=C(CSc1nc2ncccc2[nH]1)c1cccc([N+](=O)[O-])c1 | 15 | 19* | ? | 0% | -29%
COC(=O)Cc1ccc(NC(=O)c2ccc(Br)o2)cc1 | 71* | 35* | -26% | ? | -24%
Cc1cc(C)nc(NS(=O)(=O)c2ccc(NC(=O)C3(c4ccccc4)CCCC3)cc2)n1 | -12 | -3 | -4% | 6% | 31%
COc1ccccc1N1CCN(/N=C\c2sccc2C)CC1 | 99* | 38 | · | ? | -5%
COc1ccc(N2C(=O)/C(=C/c3ccc(C)o3)C(=O)NC2=S)cc1 | 27 | -1 | 14% | -5% | -19%
O=c1ccc2ccc(OCCOc3cccc(Cl)c3)cc2o1 | 66* | 24* | -13% | -6% | -46%
CCOC(=O)c1c(S(=O)(=O)NCC(=O)N2CCN(c3cccc(Cl)c3)CC2)c(C)n(C)c1C | · | · | · | 3% | ·
O=C(Nc1cccnc1)c1cc2cc(Br)ccc2o1 | · | 22* | -36% | -17% | -28%
Cc1cc(C)c(C(=O)CSc2nnc(-c3ccccc3Br)o2)cc1C | 6 | -3 | -4% | -10% | -26%
O=C(CSC1=NCCN1)c1ccccc1 | · | · | -4% | · | ·
Cc1ccc(OCn2c(=O)sc3ccccc32)cc1 | 65* | 47* | -23% | -2% | -37%
O=C(CC(=O)Nc1cccc(F)c1)Nc1cccc(F)c1 | 17 | -2 | -32% | -11% | 105%
O=C(Nc1nccs1)c1ccc(Cl)s1 | 67 | 20* | -104% | -10% | -28%
COc1cc2c(cc1NC(=O)CSc1ccccc1)oc1ccccc12 | 19 | 29* | 2% | -11% | -47%
Cc1cccc([N+](=O)[O-])c1NC(=O)CSc1nnc2ccccn12 | · | · | · | 1% | -10%
CC(=O)N(C)c1ccc(NC(=O)c2ccc([N+](=O)[O-])cc2Cl)cc1 | 66* | 17 | -12% | -4% | -16%
Fc1cccc(Nc2nc3ccccc3n3nnnc23)c1 | 57 | 22 | -1% | ? | -30%
Cc1cc(C(=O)Nc2cccc3ccccc23)co1 | 28 | 14* | -20% | -2% | -32%
O=C(Nc1ccncc1)c1ccc2c(c1)OCCO2 | 66* | 31* | -10% | -4% | -24%
C#Cc1ccc([C@@H]2C=C(C(=O)OCC=C)O[C@H](OCc3ccc(CO)cc3)C2)cc1 | 23* | 31* | 4% | 0% | -2%
COc1cc(/C(C)=N/NC(=O)C(O)(c2ccccc2)c2ccccc2)ccc1O | 3 | 11 | 2% | -9% | -42%
CN(C)c1ccc(/C=N/NC(=S)NCc2ccccc2)cc1 | -7 | 24* | 23% | ? | -54%
COc1ccc(CNC(=O)COc2ccc(OC)cc2)cc1 | 14 | 12 | -4% | 3% | -1%
O=C(NCc1ccco1)c1ccccc1-c1ccccc1 | -9 | -2 | 10% | -12% | -7%
CCOC(=O)c1nnc(-c2ccccc2)o1 | -4 | -3 | -6% | 9% | -10%

From PubChem
